Several values for one entry are separate records, joined by “and”; a condition that tells them apart may be missing. Identical values can stand only once. Inconclusive results are not listed. Entries that show only a call come without a potency. More than one record can exist for a structure, and the calls need not agree. Activity calls are given as the source filed them. Unless noted, calls come from the whole dose curve; as a rule, active = well fitted curve in the direction sought with a large enough effect in the repeat runs; inconclusive = weak or mixed curves; inactive = no such curve, though single readings can be large; an effect the other way counts as inactive or inconclusive.
What was measured:
[1] = qHTS assay to identify small molecule agonists of the vitamin D receptor (VDR) signaling pathway - cell viability counter screen (AID 743224); conditions: VDR-bla HEK293T viability, CellTiter-Glo luminescence, 16 h; series mostly up to 62.6 µM; note: nearly all actives have a fitted effect of over 50% in size; note: potency is the fitted concentration of half-maximal effect
Method in brief: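 Plated VDR-bla cells (4 h, 37C) received compound, incubated 16 h, then LiveBLAzer substrate 2 h RT; CellTiter-Glo added afterwards, luminescence read at 30 min.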

[2] = qHTS assay to identify small molecule antagonists of the vitamin D receptor (VDR) signaling pathway - cell viability counter screen (AID 743225); conditions: VDR-bla HEK293T viability, CellTiter-Glo luminescence, 16 h; series mostly up to 61 µM; note: nearly all actives have a fitted effect of over 50% in size
Method in brief: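 Luminescent cell viability (CellTiter-Glo) in VDR-bla HEK 293T cells after 16 h compound exposure at 37C in the presence of 3 nM final 1-alpha,25-dihydroxy vitamin D3.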

[3] = qHTS assay to identify small molecule agonists of the NFkB signaling pathway (AID 1159509; active = well fitted curve in the direction sought with a large enough effect in the signal ratio in the repeat runs, not every such curve was filed as active; the % refers to the signal ratio); conditions: NFkB-bla ME-180 cells, beta-lactamase FRET ratio, 5 h; series mostly up to 61 µM
Method in brief: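 After overnight attachment, reporter cells received test compounds, DMSO or positive controls and were incubated 5 hr at 37 C. FRET substrate was then added for 1.5 hr at room temperature before dual-emission fluorescence reading.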

[4] = qHTS assay to identify small molecule agonists of the endoplasmic reticulum stress response signaling pathway (AID 1159516; active = well fitted activation curve with a large enough effect in the signal ratio in the repeat runs, not every such curve was filed as active; the % refers to the signal ratio); conditions: ESRE-bla HeLa, ER stress beta-lactamase reporter, 5 h; series mostly up to 61 µM
Method in brief: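 An ESRE-bla HeLa cell assay: compounds were pin-transferred from DMSO onto overnight-plated cells and left 5 hr at 37 C. Substrate was then loaded for 2 hr at room temperature before reading fluorescence at 460 nm and 530 nm.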

[5] = qHTS assay to identify small molecule agonists of the endoplasmic reticulum stress response signaling pathway - cell viability counter screen (AID 1159517; calls by dose curve;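 note: HeLa cells carrying an ER stress response element beta-lactamase reporter; nearly all actives have a fitted effect of over 50% in size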); conditions: ESRE-bla HeLa viability, CellTiter-Glo luminescence, 5 h; series mostly up to 61 µM
Method in brief: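 Counter-screen wells were identical to the reporter wells. Cells were plated at 1,500 per well and dosed for 5 hr, then read for luminescence 30 min after CellTiter-Glo addition.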

[6] = qHTS assay to identify small molecule antagonists of the retinoid-related orphan receptor gamma (ROR-gamma) signaling pathway - cell viability counter screen (AID 1159520); conditions: Tet-on RORgamma CHO cells viability, ATP luminescence, 16 h; series mostly up to 92.4 µM; note: nearly all actives have a fitted effect of over 50% in size
Method in brief: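 Tet-on ROR gamma CHO cells were given compounds for 2 hr, then doxycycline hyclate at 1 uM final, and incubated 16 hr at 37 C. Viability was measured as ATP content by CellTiter-Glo luminescence.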

[7] = target: Nuclear receptor ROR-gamma (Homo sapiens) (UniProt P51449); experiment: qHTS assay to identify small molecule antagonists of the retinoid-related orphan receptor gamma (ROR-gamma) signaling pathway (AID 1159521; note: nearly all actives have a fitted effect of over 50% in size; note: potency is the fitted concentration of half-maximal effect); conditions: Tet-on RORgamma CHO cells, RORE-luciferase, 16 h; series mostly up to 92.4 µM
Method in brief: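 CHO cells expressing RORγ under a TET-on promoter, luciferase under RORE control. Dox 1 uM final, 16 h; compounds added 2 h prior. Luminescence decrease measured.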

[8] = qHTS assay to identify small molecule agonists of the AP-1 signaling pathway - cell viability counter screen (AID 1159525; calls by dose curve; note: nearly all actives have a fitted effect of over 55% in size); conditions: ME-180 AP-1-bla cells viability, ATP luminescence, 5 h; series mostly up to 76.8 µM
Method in brief: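 AP-1-bla ME-180 cells in Opti-MEM with 0.5% dialyzed FBS, compound exposure 5 h at 37 C in 15-point titration. Viability read in the same wells as ATP content by CellTiter-Glo luminescence, normalised to tetra-n-octylammonium bromide and DMSO controls.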

[9] = qHTS assay to identify small molecule agonists of the AP-1 signaling pathway (AID 1159526; calls by dose curve); conditions: ME-180 (cervical carcinoma) AP-1-bla reporter, beta-lactamase FRET ratio, 5 h; series mostly up to 76.8 µM
[10] = target: Retinoic acid receptor RXR-alpha (Homo sapiens) (UniProt P19793); experiment: qHTS assay to identify small molecule agonists of the RXR signaling pathway (AID 1159527; calls by dose curve; note: nearly all actives have a fitted effect of over 35% in size); conditions: HEK293T RXRa-UAS-bla, beta-lactamase ratio, 16 h; series mostly up to 76.8 µM
Method in brief: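 Beta-lactamase reporter assay, agonist format. Engineered HEK 293T line, charcoal-stripped FBS at 2%, overnight (16 hr) exposure, fluorescence at 460 and 530 nm after 405 nm excitation.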

[11] = qHTS assay to identify small molecule agonists of the RXR signaling pathway - cell viability counter screen (AID 1159529); conditions: RXR-alpha-bla HEK293T viability, CellTiter-Glo, 16 h; series mostly up to 76.8 µM; note: nearly all actives have a fitted effect of over 50% in size; note: potency is the fitted concentration of half-maximal effect
Method in brief: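 Same-well viability check after the LiveBLAzer FRET read: CellTiter-Glo added, luminescence measured after 30 min at room temperature. Reporter HEK 293T cells had been treated with compounds for 16 hr following a 5 hr preincubation.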

[12] = qHTS assay to identify small molecule antagonists of the retinoid acid receptor (RAR) signaling pathway - cell viability counter screen (AID 1159551); conditions: C3RL4 cells viability, ATP luminescence (CellTiter-Glo), 6 h; series mostly up to 92.4 µM; note: nearly all actives have a fitted effect of over 35% in size
Method in brief: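 Retinol-stimulated (1 uM final) C3RL4 cells, compound 6 h, 37 C; readout CellTiter-Glo luminescence (ATP) after 30 min RT incubation.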

[13] = qHTS assay to identify small molecule antagonists of the retinoic acid receptor (RAR) signaling pathway (AID 1159552; note: nearly all actives have a fitted effect of over 50% in size); conditions: C3RL4 RARE luciferase reporter, retinol-stimulated, 6 h; series mostly up to 92.4 µM
Method in brief: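 Readout: luciferase luminescence, 30 min post-reagent at RT. Setup: C3RL4 RARE reporter cells, compounds plus retinol 1 uM final, 6 hr incubation at 37 C and 5% CO2.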

[14] = qHTS assay to identify small molecule agonists of the retinoic acid receptor (RAR) signaling pathway (AID 1159553); conditions: C3RL4 RARE luciferase reporter, agonist, 6 h; series mostly up to 73.3 µM
Method in brief: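 Reporter readout comes from luciferase under RARE control in C3RL4 cells; compound exposure lasts 6 hr at 37 C in 5% CO2, and luminescence is recorded following a 30 min room-temperature incubation with reagent.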

Sequence of Retinoic acid receptor RXR-alpha (Homo sapiens) (P19793 whole entry, looked up): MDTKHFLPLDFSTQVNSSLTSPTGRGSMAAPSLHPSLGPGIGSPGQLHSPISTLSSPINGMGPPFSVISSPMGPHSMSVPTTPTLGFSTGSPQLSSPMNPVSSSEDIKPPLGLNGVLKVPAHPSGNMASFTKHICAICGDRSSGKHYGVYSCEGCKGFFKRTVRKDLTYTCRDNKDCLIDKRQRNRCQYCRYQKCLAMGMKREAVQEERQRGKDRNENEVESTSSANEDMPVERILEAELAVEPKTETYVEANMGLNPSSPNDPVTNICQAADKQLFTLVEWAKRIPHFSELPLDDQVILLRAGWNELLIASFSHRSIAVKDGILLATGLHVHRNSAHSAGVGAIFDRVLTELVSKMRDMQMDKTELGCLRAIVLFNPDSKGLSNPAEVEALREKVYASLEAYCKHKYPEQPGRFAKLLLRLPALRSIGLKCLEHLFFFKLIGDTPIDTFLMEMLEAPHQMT

**Q.** What does the source list for `CCCCC/C=C\C/C=C\CCCCCCCC(=O)OC`?
**A.** Potency [1]: inactive and 49 µM (active); Potency [2]: inactive; outcome [3]: inactive; outcome [4]: inactive; Potency [5]: inactive; Potency [6]: inactive; Potency [7]: inactive; Potency [8]: inactive; Potency [9]: inactive; Potency [10]: inactive; Potency [11]: inactive and 34.7 µM (active); Potency [12]: inactive; Potency [13]: inactive; Potency [14]: inactive

**Q.** Which Potency [1] does the source give for `CC1COc2ccccc2N1C(=O)C(Cl)Cl` (centres undefined) here?
**A.** inactive

**Q.** What about the Potency [2] of the same compound?
**A.** inactive

**Q.** And the outcome [3]?
**A.** inactive

**Q.** And the Potency [5]?
**A.** inactive

**Q.** And the Potency [6]?
**A.** inactive

**Q.** And the Potency [7]?
**A.** 61 µM (active) and 48.5 µM (active)

**Q.** What about the Potency [8] of the same compound?
**A.** inactive

**Q.** What about the Potency [9] of the same compound?
**A.** inactive

**Q.** What about the Potency [11] of the same compound?
**A.** inactive

**Q.** And the Potency [12]?
**A.** inactive

**Q.** With `CC(C)(C)C(=O)C1C(=O)c2ccccc2C1=O` as the compound, how does the Potency [1] read?
**A.** inactive

**Q.** What about the Potency [2] of the same compound?
**A.** inactive

**Q.** What about the outcome [3] of the same compound?
**A.** inactive

**Q.** What about the outcome [4] of the same compound?
**A.** inactive

**Q.** What about the Potency [5] of the same compound?
**A.** inactive

**Q.** And the Potency [7]?
**A.** 17.1 µM (active) and 30.6 µM (active)

**Q.** What about the Potency [8] of the same compound?
**A.** inactive

**Q.** And the Potency [9]?
**A.** inactive

**Q.** What about the Potency [10] of the same compound?
**A.** inactive

**Q.** And the Potency [11]?
**A.** inactive

**Q.** What about the Potency [12] of the same compound?
**A.** inactive

**Q.** What about the Potency [13] of the same compound?
**A.** inactive

**Q.** What about the Potency [14] of the same compound?
**A.** inactive

**Q.** With `CCCCC(CC)C(=O)OCCOCCOCCOC(=O)C(CC)CCCC` (centres undefined) as the compound, how does the Potency [1] read?
**A.** inactive

**Q.** And the Potency [2]?
**A.** inactive

**Q.** And the outcome [3]?
**A.** inactive

**Q.** What about the outcome [4] of the same compound?
**A.** inactive

**Q.** What about the Potency [5] of the same compound?
**A.** inactive

**Q.** And the Potency [7]?
**A.** inactive

**Q.** And the Potency [8]?
**A.** inactive

**Q.** And the Potency [9]?
**A.** inactive

**Q.** And the Potency [10]?
**A.** inactive

**Q.** And the Potency [12]?
**A.** inactive

**Q.** And the Potency [13]?
**A.** inactive

**Q.** And the Potency [14]?
**A.** inactive
